PMC7862700, “An all-to-all approach to the identification of sequence-specific readers for epigenetic DNA modifications on cytosine”

Legend:
Test in all cases: DAPPL (digital affinity profiling via proximity ligation, sequencing); 10 mM Tris-HCl pH 7.5, 50 mM NaCl, 1 mM DTT, 4% glycerol, room temperature, 30 min; GST-TFs on glutathione beads, 16-mer random dsDNA library, 0.1% formaldehyde crosslink after washing; high values mean tight binding
Conditions in all cases: protein: recombinant; tags: N-terminal GST; dsDNA, one strand shown
FLI1 = molecular target: T1, FLI1 (Homo sapiens, UniProt Q01543 1-452)
T1 sequence: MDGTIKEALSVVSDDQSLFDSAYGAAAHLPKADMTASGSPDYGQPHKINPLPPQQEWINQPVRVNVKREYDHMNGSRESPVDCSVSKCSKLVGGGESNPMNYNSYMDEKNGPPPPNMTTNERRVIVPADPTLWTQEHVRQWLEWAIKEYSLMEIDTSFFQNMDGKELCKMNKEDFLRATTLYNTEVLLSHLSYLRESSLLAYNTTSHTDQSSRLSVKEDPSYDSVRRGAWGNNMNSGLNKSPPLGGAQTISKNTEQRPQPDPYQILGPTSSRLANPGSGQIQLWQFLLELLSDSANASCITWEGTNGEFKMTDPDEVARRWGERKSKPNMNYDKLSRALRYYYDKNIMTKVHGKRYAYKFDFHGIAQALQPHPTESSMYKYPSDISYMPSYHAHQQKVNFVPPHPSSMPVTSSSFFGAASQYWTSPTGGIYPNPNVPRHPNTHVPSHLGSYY
How it was run: (§1)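 Binding signal is defined as a hexamer's read frequency for one factor over its frequency for the tag-only sample. To obtain reads, GST-fused human transcription factors were expressed in yeast, captured on glutathione beads, barcoded with DNA and pooled with that sample. Pools met 200 nmole of a 16-mer random double-stranded DNA library in Tris/NaCl/DTT/glycerol buffer for 30 min at room temperature before washing, 0.1% formaldehyde crosslinking, proximity ligation (BsaI/T4 ligase, 1 h, 37 °C), PCR and Illumina NextSeq500 sequencing.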

ELK1 = molecular target: T2, ELK1 (Homo sapiens, UniProt P19419 1-428)
T2 sequence: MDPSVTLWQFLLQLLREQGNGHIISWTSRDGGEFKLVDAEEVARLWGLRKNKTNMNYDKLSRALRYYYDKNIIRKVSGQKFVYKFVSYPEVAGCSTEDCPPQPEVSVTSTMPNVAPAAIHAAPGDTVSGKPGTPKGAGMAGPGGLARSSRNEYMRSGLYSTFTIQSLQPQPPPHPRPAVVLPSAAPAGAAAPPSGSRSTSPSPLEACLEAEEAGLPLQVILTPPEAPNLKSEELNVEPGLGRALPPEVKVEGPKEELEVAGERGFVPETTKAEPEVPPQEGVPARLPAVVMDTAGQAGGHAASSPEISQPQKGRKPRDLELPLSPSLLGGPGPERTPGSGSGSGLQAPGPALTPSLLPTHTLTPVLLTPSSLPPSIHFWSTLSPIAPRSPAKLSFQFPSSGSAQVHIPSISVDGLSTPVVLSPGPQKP
How it was run: as §1

GABPA = molecular target: T3, GABPA (Homo sapiens, UniProt Q06546 1-454)
T3 sequence: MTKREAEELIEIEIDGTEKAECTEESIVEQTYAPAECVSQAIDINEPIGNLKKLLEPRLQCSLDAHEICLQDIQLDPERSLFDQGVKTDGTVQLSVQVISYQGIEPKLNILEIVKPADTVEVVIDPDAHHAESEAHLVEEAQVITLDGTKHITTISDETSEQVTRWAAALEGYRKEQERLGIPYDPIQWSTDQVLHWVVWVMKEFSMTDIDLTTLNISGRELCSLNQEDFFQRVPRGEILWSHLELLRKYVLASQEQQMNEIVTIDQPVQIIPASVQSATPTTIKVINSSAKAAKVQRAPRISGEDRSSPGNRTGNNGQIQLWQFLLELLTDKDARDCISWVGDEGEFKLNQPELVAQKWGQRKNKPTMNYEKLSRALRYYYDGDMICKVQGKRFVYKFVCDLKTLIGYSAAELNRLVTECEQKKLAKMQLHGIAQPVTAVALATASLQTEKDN
How it was run: as §1

ERG = molecular target: T4, ERG (Homo sapiens, UniProt P11308 1-479)
T4 sequence: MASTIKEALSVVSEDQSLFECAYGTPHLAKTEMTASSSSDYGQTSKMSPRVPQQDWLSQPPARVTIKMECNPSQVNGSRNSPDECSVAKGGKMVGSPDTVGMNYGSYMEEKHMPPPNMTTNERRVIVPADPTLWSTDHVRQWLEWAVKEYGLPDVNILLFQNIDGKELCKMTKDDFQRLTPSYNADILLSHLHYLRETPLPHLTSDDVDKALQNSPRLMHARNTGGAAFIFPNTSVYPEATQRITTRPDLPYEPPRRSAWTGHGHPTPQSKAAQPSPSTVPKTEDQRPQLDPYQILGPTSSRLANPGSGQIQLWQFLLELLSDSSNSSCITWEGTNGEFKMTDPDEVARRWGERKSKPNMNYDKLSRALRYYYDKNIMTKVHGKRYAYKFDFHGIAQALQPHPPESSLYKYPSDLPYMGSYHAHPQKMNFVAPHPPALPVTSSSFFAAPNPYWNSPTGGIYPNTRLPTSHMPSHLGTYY
How it was run: as §1

ELF1 = ELF1 (Homo sapiens, UniProt P32519 1-619)
How it was run: as §1

EHF = molecular target: T5, EHF (Homo sapiens, UniProt Q9NZC4 1-300)
T5 sequence: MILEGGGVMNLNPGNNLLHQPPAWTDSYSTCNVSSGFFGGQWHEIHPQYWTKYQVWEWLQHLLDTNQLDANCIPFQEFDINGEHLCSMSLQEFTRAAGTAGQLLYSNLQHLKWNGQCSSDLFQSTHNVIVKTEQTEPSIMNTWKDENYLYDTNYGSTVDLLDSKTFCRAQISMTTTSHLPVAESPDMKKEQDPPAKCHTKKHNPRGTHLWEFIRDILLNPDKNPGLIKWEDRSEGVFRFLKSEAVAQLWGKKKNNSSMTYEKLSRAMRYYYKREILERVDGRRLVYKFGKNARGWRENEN
How it was run: as §1

SPI1 = SPI1 (Homo sapiens, UniProt P17947 1-270)
How it was run: as §1

SPIB = SPIB (Homo sapiens, UniProt Q01892 1-262)
How it was run: as §1

ELK3 = molecular target: T6, ELK3 (Homo sapiens, UniProt P41970 1-407)
T6 sequence: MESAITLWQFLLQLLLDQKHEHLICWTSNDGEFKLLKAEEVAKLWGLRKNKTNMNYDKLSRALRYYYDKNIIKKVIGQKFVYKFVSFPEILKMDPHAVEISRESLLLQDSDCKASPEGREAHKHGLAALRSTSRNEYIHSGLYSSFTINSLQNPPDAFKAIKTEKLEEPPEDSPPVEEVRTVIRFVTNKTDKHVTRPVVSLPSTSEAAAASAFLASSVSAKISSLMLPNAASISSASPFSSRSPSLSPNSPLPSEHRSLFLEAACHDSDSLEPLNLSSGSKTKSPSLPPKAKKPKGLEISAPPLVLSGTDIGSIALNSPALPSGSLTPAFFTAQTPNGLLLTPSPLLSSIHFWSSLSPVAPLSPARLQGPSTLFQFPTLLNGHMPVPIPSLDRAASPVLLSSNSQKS
How it was run: as §1

FEV = molecular target: T7, FEV (Homo sapiens, UniProt Q99581 1-238)
T7 sequence: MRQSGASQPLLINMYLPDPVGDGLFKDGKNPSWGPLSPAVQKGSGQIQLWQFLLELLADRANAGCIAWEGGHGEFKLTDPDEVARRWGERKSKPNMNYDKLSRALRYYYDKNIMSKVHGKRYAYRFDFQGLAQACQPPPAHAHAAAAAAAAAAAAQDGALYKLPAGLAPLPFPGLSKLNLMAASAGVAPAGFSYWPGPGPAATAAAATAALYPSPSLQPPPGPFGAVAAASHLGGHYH
How it was run: as §1

ETV5 = ETV5 (Homo sapiens, UniProt P41161 1-510)
How it was run: as §1

ELF4 = ELF4 (Homo sapiens, UniProt Q99607 1-663)
How it was run: as §1

ETV1 = ETV1 (Homo sapiens, UniProt P50549 1-477)
How it was run: as §1

ERF = molecular target: T8, ERF (Homo sapiens, UniProt P50548 1-548)
T8 sequence: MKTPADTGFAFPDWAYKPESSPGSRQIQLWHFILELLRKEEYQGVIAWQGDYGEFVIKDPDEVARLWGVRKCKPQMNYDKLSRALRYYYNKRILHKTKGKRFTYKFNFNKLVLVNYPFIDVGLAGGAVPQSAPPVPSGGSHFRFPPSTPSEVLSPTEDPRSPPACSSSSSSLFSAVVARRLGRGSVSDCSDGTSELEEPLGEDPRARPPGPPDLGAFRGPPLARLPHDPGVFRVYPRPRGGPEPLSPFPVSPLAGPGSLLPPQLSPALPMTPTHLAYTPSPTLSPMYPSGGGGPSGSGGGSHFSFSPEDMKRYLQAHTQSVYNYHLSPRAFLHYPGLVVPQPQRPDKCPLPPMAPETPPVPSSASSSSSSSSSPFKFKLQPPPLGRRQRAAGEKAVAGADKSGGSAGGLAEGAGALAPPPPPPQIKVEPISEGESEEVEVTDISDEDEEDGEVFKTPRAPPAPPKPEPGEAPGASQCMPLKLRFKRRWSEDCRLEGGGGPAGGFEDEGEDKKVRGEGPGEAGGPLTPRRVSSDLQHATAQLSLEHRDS
How it was run: as §1

ETV3L = molecular target: T9, ETV3L (Homo sapiens, UniProt Q6ZN32 1-361)
T9 sequence: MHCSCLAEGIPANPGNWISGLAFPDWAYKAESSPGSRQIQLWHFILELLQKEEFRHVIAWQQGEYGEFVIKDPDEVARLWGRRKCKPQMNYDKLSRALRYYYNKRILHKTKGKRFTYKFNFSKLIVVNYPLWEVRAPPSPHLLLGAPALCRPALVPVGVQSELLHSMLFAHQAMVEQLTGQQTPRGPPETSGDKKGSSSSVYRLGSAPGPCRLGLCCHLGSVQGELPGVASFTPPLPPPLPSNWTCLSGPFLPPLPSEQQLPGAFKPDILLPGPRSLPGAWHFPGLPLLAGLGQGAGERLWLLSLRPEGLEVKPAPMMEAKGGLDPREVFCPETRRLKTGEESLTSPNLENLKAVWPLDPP
How it was run: as §1

ETS2 = molecular target: T10, ETS2 (Homo sapiens, UniProt P15036 1-469)
T10 sequence: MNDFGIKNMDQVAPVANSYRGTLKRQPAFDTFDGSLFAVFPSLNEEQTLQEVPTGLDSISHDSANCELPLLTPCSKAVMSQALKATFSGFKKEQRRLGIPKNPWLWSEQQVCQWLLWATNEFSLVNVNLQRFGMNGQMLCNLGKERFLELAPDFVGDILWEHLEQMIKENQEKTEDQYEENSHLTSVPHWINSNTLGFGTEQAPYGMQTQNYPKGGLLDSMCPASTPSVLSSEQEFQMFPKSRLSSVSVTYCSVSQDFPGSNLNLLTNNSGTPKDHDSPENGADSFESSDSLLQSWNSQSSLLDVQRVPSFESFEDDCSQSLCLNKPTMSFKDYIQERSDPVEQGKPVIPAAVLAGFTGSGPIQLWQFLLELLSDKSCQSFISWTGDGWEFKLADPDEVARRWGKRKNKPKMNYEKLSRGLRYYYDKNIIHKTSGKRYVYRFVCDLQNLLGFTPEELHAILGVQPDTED
How it was run: as §1

SPDEF = molecular target: T11, SPDEF (Homo sapiens, UniProt O95238 1-335)
T11 sequence: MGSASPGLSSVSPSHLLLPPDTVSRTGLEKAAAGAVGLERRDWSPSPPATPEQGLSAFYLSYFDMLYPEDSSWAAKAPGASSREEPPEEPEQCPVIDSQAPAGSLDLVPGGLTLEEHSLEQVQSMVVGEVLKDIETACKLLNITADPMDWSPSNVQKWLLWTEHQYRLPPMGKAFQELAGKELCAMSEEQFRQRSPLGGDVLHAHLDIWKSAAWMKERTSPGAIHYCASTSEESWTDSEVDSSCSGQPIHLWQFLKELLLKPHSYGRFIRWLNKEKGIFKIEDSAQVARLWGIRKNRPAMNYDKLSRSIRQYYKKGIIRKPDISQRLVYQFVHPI
How it was run: as §1

ETV3 = molecular target: T12, ETV3 (Homo sapiens, UniProt P41162-2 1-143)
T12 sequence: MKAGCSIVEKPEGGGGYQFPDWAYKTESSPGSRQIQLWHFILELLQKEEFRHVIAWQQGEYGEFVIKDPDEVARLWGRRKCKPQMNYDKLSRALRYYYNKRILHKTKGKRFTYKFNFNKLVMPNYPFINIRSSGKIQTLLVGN
How it was run: as §1

ETV6 = ETV6 (Homo sapiens, UniProt P41212 1-452)
How it was run: as §1

ETV1, sequence (P50549 whole entry): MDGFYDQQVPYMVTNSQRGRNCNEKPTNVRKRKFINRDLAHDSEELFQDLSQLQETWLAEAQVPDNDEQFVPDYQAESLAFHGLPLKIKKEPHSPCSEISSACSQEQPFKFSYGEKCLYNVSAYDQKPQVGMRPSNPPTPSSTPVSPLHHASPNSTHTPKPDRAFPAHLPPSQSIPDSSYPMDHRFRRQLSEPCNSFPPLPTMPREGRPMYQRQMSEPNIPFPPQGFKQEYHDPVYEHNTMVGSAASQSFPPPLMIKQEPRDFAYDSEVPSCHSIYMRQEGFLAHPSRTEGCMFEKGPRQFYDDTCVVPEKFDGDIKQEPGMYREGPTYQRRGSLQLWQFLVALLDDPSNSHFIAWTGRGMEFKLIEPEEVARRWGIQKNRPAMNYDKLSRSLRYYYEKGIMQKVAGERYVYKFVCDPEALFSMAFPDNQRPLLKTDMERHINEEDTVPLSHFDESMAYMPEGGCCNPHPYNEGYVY
SPIB, sequence (Q01892 whole entry): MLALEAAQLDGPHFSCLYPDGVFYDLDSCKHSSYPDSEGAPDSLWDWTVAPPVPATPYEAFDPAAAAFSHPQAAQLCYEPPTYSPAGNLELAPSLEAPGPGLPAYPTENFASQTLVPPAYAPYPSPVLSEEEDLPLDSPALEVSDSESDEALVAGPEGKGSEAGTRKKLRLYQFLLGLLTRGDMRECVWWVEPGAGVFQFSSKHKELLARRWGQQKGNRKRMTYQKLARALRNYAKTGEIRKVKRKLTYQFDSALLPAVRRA
ELF4, sequence (Q99607 whole entry): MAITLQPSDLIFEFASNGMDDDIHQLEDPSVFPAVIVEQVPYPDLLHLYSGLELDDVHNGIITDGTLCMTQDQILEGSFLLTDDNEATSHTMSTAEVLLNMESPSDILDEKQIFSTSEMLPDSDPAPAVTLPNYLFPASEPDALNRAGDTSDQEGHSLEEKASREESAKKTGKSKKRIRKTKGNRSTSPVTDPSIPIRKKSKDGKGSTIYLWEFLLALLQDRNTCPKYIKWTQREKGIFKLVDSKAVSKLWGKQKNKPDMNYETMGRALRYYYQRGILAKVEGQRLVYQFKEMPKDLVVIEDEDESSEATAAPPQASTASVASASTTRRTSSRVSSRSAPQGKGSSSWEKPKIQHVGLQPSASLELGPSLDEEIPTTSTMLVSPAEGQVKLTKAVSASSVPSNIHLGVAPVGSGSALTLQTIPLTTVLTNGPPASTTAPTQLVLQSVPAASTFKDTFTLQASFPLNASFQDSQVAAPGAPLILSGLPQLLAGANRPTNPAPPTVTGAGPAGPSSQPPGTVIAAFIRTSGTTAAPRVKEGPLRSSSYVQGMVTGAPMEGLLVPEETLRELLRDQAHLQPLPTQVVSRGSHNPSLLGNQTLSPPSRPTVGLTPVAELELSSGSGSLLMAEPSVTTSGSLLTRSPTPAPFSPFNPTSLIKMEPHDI
ETV5, sequence (P41161 whole entry): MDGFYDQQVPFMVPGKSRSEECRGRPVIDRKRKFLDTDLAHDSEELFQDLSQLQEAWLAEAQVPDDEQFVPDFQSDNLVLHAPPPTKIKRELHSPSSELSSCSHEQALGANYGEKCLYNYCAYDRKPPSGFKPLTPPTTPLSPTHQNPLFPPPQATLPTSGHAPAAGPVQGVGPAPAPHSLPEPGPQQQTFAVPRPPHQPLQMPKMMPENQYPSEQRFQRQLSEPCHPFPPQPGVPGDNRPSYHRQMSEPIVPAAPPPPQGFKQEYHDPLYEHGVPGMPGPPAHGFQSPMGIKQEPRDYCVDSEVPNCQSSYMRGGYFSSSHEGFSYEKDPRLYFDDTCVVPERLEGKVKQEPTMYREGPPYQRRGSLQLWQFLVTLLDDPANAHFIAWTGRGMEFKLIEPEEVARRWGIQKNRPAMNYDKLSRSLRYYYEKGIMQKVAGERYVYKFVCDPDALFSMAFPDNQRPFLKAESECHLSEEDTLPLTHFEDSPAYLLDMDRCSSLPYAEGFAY
ETV6, sequence (P41212 whole entry): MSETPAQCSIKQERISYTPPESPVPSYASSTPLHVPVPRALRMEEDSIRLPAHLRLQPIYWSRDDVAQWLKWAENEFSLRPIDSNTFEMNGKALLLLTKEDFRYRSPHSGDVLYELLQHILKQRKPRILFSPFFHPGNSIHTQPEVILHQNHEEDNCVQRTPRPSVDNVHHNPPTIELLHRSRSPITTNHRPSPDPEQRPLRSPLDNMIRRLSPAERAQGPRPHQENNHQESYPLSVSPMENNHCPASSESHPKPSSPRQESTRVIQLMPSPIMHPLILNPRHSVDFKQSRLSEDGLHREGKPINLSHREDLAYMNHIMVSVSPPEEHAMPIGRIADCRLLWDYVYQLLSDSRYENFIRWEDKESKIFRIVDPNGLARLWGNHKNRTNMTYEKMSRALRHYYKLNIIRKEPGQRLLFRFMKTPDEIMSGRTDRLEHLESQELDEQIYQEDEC
ELF1, sequence (P32519 whole entry): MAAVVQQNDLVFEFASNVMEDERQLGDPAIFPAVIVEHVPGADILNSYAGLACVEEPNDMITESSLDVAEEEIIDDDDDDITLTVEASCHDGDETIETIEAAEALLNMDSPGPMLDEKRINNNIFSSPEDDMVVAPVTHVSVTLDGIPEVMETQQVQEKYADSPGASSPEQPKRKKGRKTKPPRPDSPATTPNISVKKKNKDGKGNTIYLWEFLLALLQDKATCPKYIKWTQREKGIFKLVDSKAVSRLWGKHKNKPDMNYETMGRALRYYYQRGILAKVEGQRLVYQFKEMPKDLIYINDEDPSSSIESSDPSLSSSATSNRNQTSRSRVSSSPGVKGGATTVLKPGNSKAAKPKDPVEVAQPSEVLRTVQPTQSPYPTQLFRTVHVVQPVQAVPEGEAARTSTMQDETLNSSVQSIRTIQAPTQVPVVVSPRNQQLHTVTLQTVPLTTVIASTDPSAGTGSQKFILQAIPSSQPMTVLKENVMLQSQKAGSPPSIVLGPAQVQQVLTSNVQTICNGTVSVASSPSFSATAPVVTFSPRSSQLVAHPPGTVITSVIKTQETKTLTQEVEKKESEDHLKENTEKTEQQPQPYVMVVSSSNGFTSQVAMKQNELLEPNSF

In the case of ATTGGC, the binding signal (FLI1) is reported as 1.23 fold enrichment (6-mer frequency, TF over GST control), the binding signal (ELK1) is reported as 1.11 fold enrichment (6-mer frequency, TF over GST control) and the binding signal (GABPA) is reported as 1.09 fold enrichment (6-mer frequency, TF over GST control). The binding signal (ERG) was 1.05 fold enrichment (6-mer frequency, TF over GST control), the binding signal (ELF1) was 1.13 fold enrichment (6-mer frequency, TF over GST control) and the binding signal (EHF) was 1.15 fold enrichment (6-mer frequency, TF over GST control). For the same sequence, the binding signal (SPI1) was 1.01 fold enrichment (6-mer frequency, TF over GST control), the binding signal (SPIB) was 1.13 fold enrichment (6-mer frequency, TF over GST control) and the binding signal (ELK3) was 1.16 fold enrichment (6-mer frequency, TF over GST control). The binding signal (FEV) was 1.13 fold enrichment (6-mer frequency, TF over GST control), the binding signal (ETV5) was 1.07 fold enrichment (6-mer frequency, TF over GST control) and the binding signal (ELF4) was 1.14 fold enrichment (6-mer frequency, TF over GST control). For the same sequence, the binding signal (ETV1) was 1.11 fold enrichment (6-mer frequency, TF over GST control), the binding signal (ERF) was 1.15 fold enrichment (6-mer frequency, TF over GST control) and the binding signal (ETV3L) was 1.18 fold enrichment (6-mer frequency, TF over GST control). The binding signal (ETS2) was 1.18 fold enrichment (6-mer frequency, TF over GST control), the binding signal (SPDEF) was 1.12 fold enrichment (6-mer frequency, TF over GST control) and the binding signal (ETV3) was 1.09 fold enrichment (6-mer frequency, TF over GST control). For the same sequence, the binding signal (ETV6) was 1.13 fold enrichment (6-mer frequency, TF over GST control).
